High-throughput results deposited in PubChem BioAssay by National Center for Advancing Translational Sciences (NCATS).
JMJD2A Tudor inh: blocks the human JMJD2A Tudor domain; O75164; AlphaScreen JMJD2A-Tudor / H3K4me3 peptide binding; 390,000 compounds, 4.4% hits; Potency, µM (titrated, usually from 114 µM), usual class: inhibitors; also: nearly all actives have a fitted effect of over 50% in size
G9a block: inhibitors of human histone lysine methyltransferase G9a. Q96KQ7. G9a H3K9 monomethylation, AlphaScreen, 2 h. Potency, µM (series often up to 102 µM), hits mostly inhibitors. 350,000 compounds, 8.8% hits. AID 504332; also: nearly all actives have a fitted effect of over 75% in size
Target sequence (Q96KQ7 913-1193 limits assumed): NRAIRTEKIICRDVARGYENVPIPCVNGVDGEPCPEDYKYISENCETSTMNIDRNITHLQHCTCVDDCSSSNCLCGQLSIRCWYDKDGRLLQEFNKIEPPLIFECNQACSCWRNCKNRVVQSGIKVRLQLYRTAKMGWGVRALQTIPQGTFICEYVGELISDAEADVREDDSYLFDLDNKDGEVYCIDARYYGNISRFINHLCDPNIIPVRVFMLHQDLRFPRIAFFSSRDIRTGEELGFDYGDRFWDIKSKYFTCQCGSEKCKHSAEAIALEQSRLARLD
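G9a (20 nM) was preincubated 15 min with compound, then reacted 2 h at room temperature with 500 nM biotin-H3K9 peptide and 20 µM SAM. Monomethyl-H3K9 detected by AlphaScreen using anti-H3K9me1 antibody.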
PLK1 PBD inh: inhibitors of human PLK1 polo-box domain binding; Plk1 PBD binding of FITC phosphopeptide, fluorescence polarization; 360,000 compounds, 2.8% hits; P53350; Potency, µM, most hits filed as inhibitors; also: series mostly up to about 57 µM; nearly all actives have a fitted effect of over 65% in size
BAZ2B inh: BAZ2B (human) inhibition | 360,000 compounds, 4.4% hits | AlphaScreen BAZ2B-H3K14Ac peptide displacement | AID 504333 | Potency, µM (highest dose often 114 µM), usual class: inhibitors; also: nearly all actives have a fitted effect of over 60% in size
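Multi-concentration screen (max 110 uM) measuring displacement of acetylated histone H3 peptide from BAZ2B by AlphaScreen, using 50 nM protein, 50 nM peptide and 10 ug/mL streptavidin donor plus Ni-chelate acceptor beads.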
HP1b binding inh: blocks HP1-beta chromodomain binding to methylated histone tails | Potency, µM (series often up to 114 µM), actives largely listed as inhibitors | 390,000 compounds, 0.56% hits | AlphaScreen HP1-beta / biotin-H3K9me3 peptide binding | AID 540317; also: nearly all actives have a fitted effect of over 70% in size
Target sequence (P83916 whole entry, looked up): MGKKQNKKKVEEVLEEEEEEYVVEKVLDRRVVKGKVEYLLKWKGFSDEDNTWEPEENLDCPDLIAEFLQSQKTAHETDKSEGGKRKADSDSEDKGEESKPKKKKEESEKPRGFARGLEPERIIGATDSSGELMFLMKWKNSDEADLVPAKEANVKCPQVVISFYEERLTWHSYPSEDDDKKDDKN
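AlphaScreen: HP1-beta (50 nM) preformed 30 min with biotin-H3(1-18)K9me3 peptide (50 nM) in PBS pH 7.4, 0.01% Tween-20. Compound added for 30 min at RT, then streptavidin donor/nickel chelate acceptor beads (10 ug/mL) for 30 min.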
12-LOX inh: ALOX12 (human) lipoxygenase inhibition. P18054. purified 12hLO, xylenol orange hydroperoxide absorbance. Potency, µM (highest dose often 108 µM), most hits filed as inhibitors. 580,000 compounds, 1.1% hits
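Purified human 12hLO (150 nM final) in 25 mM Hepes, 0.01% Triton X-100, pH 7.0 was preincubated 15 min at room temperature with compound. Then 40 uM arachidonic acid was added, 30 min. Hydroperoxide was read by Fe-XO absorbance ratio 573/405 nm.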
A number is an active result; . = inactive; ? = inconclusive; / = no result given; ! = not active in a repeat; [ ] = remark or other dose. Shown are actives, neighbours in structure and some others; about 9% of the full set was active somewhere. Calls follow the shape of the dose curve; as a rule, active = well fitted curve in the direction sought with a large enough effect; inconclusive = small, poorly fitted or top-dose-only effect, or another doubt; inactive = no such curve, though single readings can be large; an effect the other way counts as inactive or inconclusive.

SMILES	JMJD2A Tudor inh	G9a block	PLK1 PBD inh	BAZ2B inh	HP1b binding inh	12-LOX inh
CCOC(=O)c1c(C)[nH]c(N=Nc2cccc(OC)c2)c1C	28.2µM	31.6µM	.	22.4µM	50.1µM	.
O=C1NC(=Nc2ccccc2Cl)S/C1=C\c1cccc([N+](=O)[O-])c1	?	?	27µM	50µM	.	?
Cc1cc(C(=O)CSc2nncs2)c(C)n1-c1ccc2c(c1)OCO2	?	?	.	44.7µM	?	.
Cc1n[nH]c(=S)n1/N=C/c1ccccc1OCc1ccc(Cl)cc1Cl	.	.	.	.	.	.
CCC1NC(C(=O)O)Cc2c1[nH]c1ccccc21 (centres undefined)	.	.[12.7 µM]	.	.	.	?
CC1=C/C(=N\Nc2nncc3ccccc23)CC1	/	/	/	/	/	50µM
CC(C)(C)NC(=O)Nc1ccc(Cn2cc(C(F)(F)F)ccc2=O)cc1	32µM	.	24µM	.	.	.
COc1ccc(OC)c(C=NN=Cc2cc(OC)ccc2OC)c1	/	/	.	/	/	.
CN1CCN(CC(=O)c2ccccc2F)CC1	6.31µM	4.47µM	.	22.4µM	?	?
COc1cc(SC)ccc1C(=O)OCC(=O)NCC(C)C	.	.	.	.	.	.
CC(C)C(=O)NC(=S)Nc1sc2c(c1C(N)=O)CCCC2	?	4µM	19µM	.	?	?
O=C(CSc1nnc(NC(=O)c2c(F)cccc2F)s1)NCC1CCCO1 (centres undefined)	.	20µM	.	.	.	.
CC1=NN(c2nc(-c3ccc(C)cc3)cs2)C(=O)C1N=Nc1ccc2ccccc2c1 (centres undefined)	?	1µM	.	?	.	.
OCc1nc(C2CCNC2)no1 (centres undefined)	/	/	/	/	/	.
COC(=O)COc1ccc(C2NC(=O)NC(c3ccccc3)=C2C(C)=O)cc1OC (centres undefined)	.	/	.	.	.	.
CCN(CC)S(=O)(=O)c1cccc(-c2nnc(SC(C)C(=O)NCCC3=CCCCC3)o2)c1 (centres undefined)	.	.[12.7 µM]	.	.	.	.
Cc1cccc(-n2cc[nH]c2=S)c1C	39.8µM	1.78µM	.	.	.	50.1µM
O=C(NCC1CCCCC1)c1ccc(F)c(S(=O)(=O)N2CCOCC2)c1	.	.[2.33 µM]	.	.	.	.
CCOC(=O)c1c(NC(=O)c2ccc(C)cc2)sc2c1CC(C)(C)NC2(C)C	/	.	/	.	/	/
Cc1ccc(NC(=S)NCCSc2ccc(Cl)cc2)cc1	.	.	.	.	.	39.8µM
Cc1cccc(NC(=O)C2CCCC2)c1C	/	/	/	/	/	.
CNCCOc1ccc(Cl)c(Cl)c1	3.16µM	39.8µM	.	.	?	.
NS(=O)(=O)c1ccc(NC(=S)NCc2ccc3c(c2)OCO3)cc1	.	/	21µM	?	.	?
COc1ccc(Br)c2oc(SC)cc(=O)c12	.	39.8µM	.	?	.	?
Cc1ccc2c(c1)nnn2C1CCN(S(=O)(=O)c2ccc(C(=O)N(C)C)cc2)CC1	.	.	.	.	.	.
SMILES	JMJD2A Tudor inh	G9a block	PLK1 PBD inh	BAZ2B inh	HP1b binding inh	12-LOX inh
Cc1sc2nc(CSC(C)C(=O)Nc3cc(S(C)(=O)=O)ccc3Cl)[nH]c(=O)c2c1C (centres undefined)	.	50µM	?	.	.	?
Cc1cccc(CC(=O)NCC(=O)NCc2cc(=O)n(C)c(=O)n2C)c1	?	.	2.99µM	.	.	.
Brc1ccc(C2=Nn3c(nnc3-c3cccnc3)SC2)s1	50.1µM	.[12.7 µM]	.	.	.	/
CCc1cc2c(=O)c(-c3nc4ccccc4n3C)c(COCC(=O)O)oc2cc1O	?	.	.	?	.	.
COC(=O)c1[nH]c2cccc(OC)c2c1NC(=O)CN1CCC(C(N)=O)(N2CCCCC2)CC1	.	.	.	.	.	.
CC(C)c1ccc(S(=O)(=O)N2CCN(CC(=O)c3ccc(O)c(O)c3)CC2)cc1	/	8.91µM	/	39.8µM	/	?
CCOc1ccccc1NC(=O)c1c(NCc2sccc2C)sc2c1CCC(C)C2 (centres undefined)	.	.	/	.	.	?
CCOC(=O)c1c(C)[nH]c(C)c1C(=O)COC(=O)CSc1ccc(C)cc1	?	/	.	/	?	.
CC(C)(C)c1ccc(-c2cc(C[C@H]3CNCC[C@H]3CC(=O)Nc3nccs3)no2)cc1	/	/	/	/	/	.
CCOC(=O)COc1ccc2c3c(c(=O)oc2c1C)CCC3	.	.[12.7 µM]	.	.	.	.
O=C(CCN1C(=O)/C(=C\C=C\c2ccccc2)SC1=S)Nc1ccc(C(=O)O)cc1	22µM	32µM	24µM	16µM	50µM	32µM
Cc1cccc(S(=O)(=O)c2c(N)n(/N=C/c3ccccc3)c3nc4ccccc4nc23)c1	.	.	.	.	.	.
CC(=O)Nc1ccc(SCC(=O)OCC(=O)NC(=O)NCc2ccco2)cc1	.	.	.	.	.	.
Cc1nnc(N2C(=O)c3cccc4c([N+](=O)[O-])ccc(c34)C2=O)s1	.	50µM	?	.	.	?
CCOc1ccc(NC(=O)Nc2cccc(C)n2)cc1	.	.	.	.	.	.
CCN1CCN(C(=O)CCS(=O)(=O)c2cc3c(cc2Cl)NC(=O)CO3)CC1	.	?	.	.	.	.
Cn1c(=O)c(NC2CCCCC2)c2c3c(cccc31)C(=O)c1ccccc1-2	.	/	?	.	.	?
Cc1cc(C(F)(F)F)n2[nH]c(=O)c(N=Nc3ccccc3)c2n1	28µM	?	.	.	.	.
CCOc1ccc(NC(=O)CCS(=O)(=O)c2ccc(Br)cc2)cc1	18µM	45µM	21µM	35µM!	20µM	?
CC(C)(C)C1CCC(C(=O)OCC(=O)Nc2ccc3[nH]c(=O)[nH]c3c2)CC1 (centres undefined)	.	45µM	.	.	.	.
Cc1ccc2c(c1)C(=C(C#N)C#N)C(=O)N2CCN1CCCCC1	?	/	?	.	?	.
O=C(CCc1ccccc1)Nc1nnc(-c2cccs2)o1	.	?	.	.	.	.
CN(c1ccc(-c2csc(NC(C)(C)C)n2)cc1)S(C)(=O)=O	/	/	/	/	/	.
CN(C)c1cc(-c2ccc(C#N)cc2)oc(=O)c1Cl	.	/	.	.	.	.
C/C(=N\NC(=O)c1nnn(-c2nonc2N)c1CN(C)c1ccccc1)c1ccccn1	22µM	.	.	8.9µM	.	/
SMILES	JMJD2A Tudor inh	G9a block	PLK1 PBD inh	BAZ2B inh	HP1b binding inh	12-LOX inh
O=C1Nc2ccccc2N(O)N1c1ccc(Cl)cc1	.	.	.	.	.	.
C#CCOCCOCCOCCNc1nc(N2CCN(C(=O)C(Cc3ccc(O)cc3)n3cc(C(N)C(C)CC)nn3)CC2)nc(N2CCN(C(=O)C(Cc3ccc(O)cc3)n3cc(C(N)C(C)CC)nn3)CC2)n1 (centres undefined)	35µM	?	.	50µM	.	.
Cc1ccc(C(=O)C2=C(O)C(=O)N(CCN3CCOCC3)C2c2ccccn2)o1 (centres undefined)	/	2.2µM	/	?	/	/
CCOC(=O)c1cc(-c2ccc(OC(F)F)cc2)nc2nc(SC)[nH]c(=O)c12	.	45µM	.	.	.	.
C=CCc1cccc([C@@H]2[C@@H](C)CC[C@H]3C(=O)N4[C@@H](c5cc(OC)c(OC)c(OC)c5)c5[nH]c6ccccc6c5C[C@H]4C(=O)N23)c1	/	50µM	/	?	/	/
O=C(Cc1cc(Cl)c2c(c1)OCCO2)NC1CCN(CC(F)F)CC1	/	/	/	/	/	.
